Experimental data published in PubChem BioAssay (NCATS).
Several values for one entry are separate records, joined by “and”; a condition that tells them apart may be missing. Identical values can stand only once. Records with an inconclusive call do not appear. Some compounds were tested as several samples or in several runs, with calls that do not always agree. Activity calls are given as the source filed them. Calls follow the shape of the full dose curve.

target: Cytochrome P450 1A2 (Homo sapiens) (UniProt P05177); assay: p450-cyp1a2 (AID 410); conditions: recombinant CYP1A2, luciferin-ME demethylation, luminescence; series mostly up to 57 µM; activity change, negative = inhibition: at the top concentration;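 as to activity change, negative = inhibition: -100% = full effect of reference inhibitor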
Sequence (P05177 whole entry, looked up): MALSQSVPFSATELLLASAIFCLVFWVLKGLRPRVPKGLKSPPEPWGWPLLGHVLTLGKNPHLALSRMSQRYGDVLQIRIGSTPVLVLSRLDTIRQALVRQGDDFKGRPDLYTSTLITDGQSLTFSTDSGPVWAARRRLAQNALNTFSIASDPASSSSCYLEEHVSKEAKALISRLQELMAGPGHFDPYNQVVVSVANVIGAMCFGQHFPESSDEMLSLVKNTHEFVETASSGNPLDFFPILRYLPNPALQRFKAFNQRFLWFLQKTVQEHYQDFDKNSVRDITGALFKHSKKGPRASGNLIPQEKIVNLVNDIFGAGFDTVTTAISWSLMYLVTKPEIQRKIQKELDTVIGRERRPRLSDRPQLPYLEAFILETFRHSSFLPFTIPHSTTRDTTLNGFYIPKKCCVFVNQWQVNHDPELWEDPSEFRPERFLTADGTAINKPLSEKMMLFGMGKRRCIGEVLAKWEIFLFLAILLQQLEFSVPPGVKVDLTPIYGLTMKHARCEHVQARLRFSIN
Description: The P450 gene superfamily is involved in metabolism and the clearance of xenobiotics. This assay used human CYP1A2 to measure the demethylation of luciferin 6' methyl ether (Luciferin-ME; Promega-Glo) to luciferin. The luciferin is then measured by luminescence after the addition of a luciferase detection regeant. Luciferin-ME concentration in the assay was equal to its Km for CYP1A2.
NCGC Assay Protocol Summary:
Two uL of enzyme and substrate mix (final concentrations: 20nM CYP1A2, 100uM Luciferin-ME, 100mM KPO4) were dispensed into a white, solid bottom 1536-well microtiter plate. 23nL of compound was transferred by a pin tool. The plate was incubated at room temperature for 10 min. Two uL of an NADPH regeneration solution (Promega supplied reagent) was dispensed and the reaction was allowed to continue for 60 min at room temperature. Then the reaction was stopped by reconstituted detection reagent. After another 20 min of incubation the plate was read on the ViewLux (Perkin Elmer) at 60 sec exposure and 2x2 binning. This protocol was carried out with Promega-Glo reagents and further information can be found at http://www.promega.com/tbs/tb325/tb325.pdf. Data were normalized to the to AC100 inhibition (57 uM furafylline).
Potency is read from the fitted curve at half-maximal effect.

Row | SMILES | activity change, negative = inhibition | Potency
1 | NCCCCN | -17% (inactive) | 
2 | CCSC(=N)N | -14.3% (inactive) | 
3 | O=c1oc(Cl)c(Cl)c2ccccc12 |  | 1 µM (active)
4 | N#C/C(=C\c1ccc(O)c(O)c1)C(=O)NCCCNC(=O)/C(C#N)=C/c1ccc(O)c(O)c1 | -13.5% (inactive) | 
5 | CN(C)CCCc1cc(C(=O)Nc2ccc(-c3ccncc3)cc2)ccc1O |  | 39.8 µM (active)
6 | NS(=O)(=O)c1cccc2c1c([N+](=O)[O-])cc1nc(O)c(O)nc12 |  | 25.1 µM (active) and inactive
7 | O=c1cc(-c2ccccc2)[nH]c2nc(Cl)ccc12 |  | 0.398 µM (active)
8 | COc1ccc(-c2ccc(N)[n+](CCCC(=O)O)n2)cc1 |  | inactive
9 | O=[N+]([O-])c1cccc2cn[nH]c12 |  | 12.6 µM (active) and 2.51 µM (active)
10 | O=c1[nH]ccc2c(O)cccc12 |  | 15.8 µM (active)
11 | O=c1[nH]c2cc(Cl)ccc2c(O)c1-c1ccc(Oc2ccccc2)cc1 |  | 10 µM (active)
12 | C=CCn1c(=O)c2c(nc(-c3ccc(S(=O)(=O)O)cc3)n2C)n(C)c1=O | -15% (inactive) | 
13 | NC(N)=[N+]1CCc2ccccc2C1 | -11.2% (inactive) | 
14 | S=C(S)N1CCCC1 |  | 31.6 µM (active) and 12.6 µM (active)
15 | O=C(O)Cc1c[nH]c2ccc(O)cc12 | 6.6% (inactive) | 
16 | CN(C)S(=O)(=O)c1ccc2c(c1)/C(=C/c1cc3c([nH]1)CCCC3)C(=O)N2 |  | 0.316 µM (active)
17 | C=CC[C@H](N)C(=O)O | -2.5% (inactive) | 
18 | N=C(N)SCCc1cnc[nH]1 |  | inactive
19 | Nc1ncnc2c1c(-c1ccc(Oc3ccccc3)cc1)cn2C1CCCC1 |  | 15.8 µM (active)
20 | CCCCCCCC/C=C\CCCCCCCC(=O)NCCc1ccc(O)c(O)c1 |  | 20 µM (active)

Row | SMILES | activity change, negative = inhibition | Potency
21 | O=C(c1ccc2c(c1)OCCO2)N1CCCCC1 |  | 15.8 µM (active)
22 | CC[N+](CC)(CC)CC(=O)Nc1c(C)cccc1C |  | inactive and 31.6 µM (active)
23 | Oc1ccc(Cn2cc[nH]c2=S)cc1 |  | 6.31 µM (active)
24 | C[C@H](NC(=O)/C(C#N)=C/c1ccc(O)c(O)c1)c1ccccc1 |  | 31.6 µM (active) and 15.8 µM (active)
25 | Cc1nc(N=Nc2ccc(S(=O)(=O)O)cc2S(=O)(=O)O)c(COP(=O)(O)O)c(C=O)c1O |  | inactive
26 | CC(C)Cn1c(=O)n(C)c(=O)c2[nH]cnc21 |  | 20 µM (active)
27 | CCCCCCC/C=C\CCCCCCCCC(=O)O |  | 31.6 µM (active)
28 | CCN(CC)CCOC(=O)c1cc(Cl)c(N)cc1OC |  | 12.6 µM (active)
29 | O=C(O)/C(=C/c1c(C(=O)O)[nH]c2cc(Cl)cc(Cl)c12)c1ccccc1 |  | 12.6 µM (active)
30 | Nc1ncnc2c1ncn2C1CCCC1 |  | 20 µM (active)
31 | O=C(O)c1cc(=O)cc(C(=O)O)[nH]1 | 2.7% (inactive) | 
32 | CCCCCCCCCCCCCCSCC(=O)O | -17.9% (inactive) | 
33 | O=c1[nH]c(=O)c2nc3ccccc3nc2[nH]1 |  | 12.6 µM (active)
34 | CCN(c1nc(N)c(C(=O)N=C(N)N)nc1Cl)C(C)C |  | 2 µM (active)
35 | COc1ccc(NC(=O)c2ccc(-c3ccc(-c4noc(C)n4)cc3C)cc2)cc1N1CCN(C)CC1 |  | inactive
36 | CC(=O)NCCc1c[nH]c2ccc(O)cc12 |  | 15.8 µM (active)
37 | CNc1cc(NS(=O)(=O)c2ccc(N)cc2)nc(NC)n1 | -10.1% (inactive) | 
38 | CNC(=O)c1cc2c(cn1)[nH]c1ccccc12 |  | 794 nM (active) and 50.1 nM (active)
39 | C#CCn1c(=O)c2c(ncn2C)n(C)c1=O | -16.3% (inactive) | 
40 | NC/C=C\C(=O)O |  | inactive
